Out of some 7,400 compounds screened, about 4,100 (55%) were called active. The set was probably picked from earlier hits. A selection follows. Unmarked numbers belong to inactive results.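 Rule for the calls: active = inhibition of yeast growth at or above a set limit in either of two repeat tests at 20 µM; inactive = the rest.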
Assay: growth inhibitors of tim10-1 mutant yeast, confirmation, single concentration, luminescence, S. cerevisiae (AID 463213);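 note: tim10-1 mutant grown at permissive 25 °C to find synthetic lethal compounds; 0% = DMSO yeast wells and 100% = medium wells without yeast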
Conditions: S. cerevisiae tim10-1 ts strain growth, BacTiter-Glo, 24 h; at 20 µM; active compounds read high

Row | Structure (SMILES) | inhibition
1 | O=C(Nc1ccc(Br)cn1)c1ccc([N+](=O)[O-])o1 | 59.5% (active)
2 | O=[N+]([O-])c1ccc(N/N=C/c2ccccc2)cc1 | 27%
3 | Cc1cccc(NC(=S)Nc2ccc(Cl)c(Cl)c2)c1 | 50.9% (active)
4 | Cc1cc(C)c(S(=O)(=O)c2ccccc2)c(OC(=O)c2c(F)cccc2Cl)n1 | 41.5% (active)
5 | COc1ccccc1C(=O)NC(=S)Nc1ccccc1N1CCCCC1 | 19.4%
6 | Cc1ccc(NC(=O)CN2CCC3(O)CCCCC3C2c2ccc3c(c2)OCO3)c(C)c1 (configuration not stated) | 37.5% (active)
7 | S=c1[nH]nc(CSCc2ccc(Cl)cc2Cl)n1-c1ccccc1 | 24.7%
8 | O=C1c2cccc3c([N+](=O)[O-])ccc(c23)C(=O)N1CC1CCCO1 (configuration not stated) | 46.5% (active)
9 | CCOC(=O)C(=Cc1ccccc1OC)C(=O)OCC | 30.1% (active)
10 | COc1ccc(Cn2c(-c3ccc(Cl)cc3)c[n+]3ccccc23)cc1 | 32.9% (active)
11 | O=C(CN1CCN(c2ccc(F)cc2)CC1)Nc1cccc(C(F)(F)F)c1 | 23.8%
12 | O=C(/C=C/c1cccs1)c1cc(Cl)ccc1OC(=O)N1CCOCC1 | 48.5% (active)
13 | COC(=O)c1c(NC(=O)COc2ccc(Cl)cc2Cl)sc2c1CC(C)(C)NC2(C)C | 14.3%
14 | COc1ccc(/C=C(\C#N)C(=O)ONC2=NCCCCC2)cc1 | 66.8% (active)
15 | O=C(COC(=O)CCOc1ccccc1)Nc1cc(S(=O)(=O)N2CCCCC2)ccc1Cl | 30.2%
16 | CCCc1nc2c(c(=O)c3ccccc3n2C)c(=O)n1C1CCCCCC1 | 28.5%
17 | COc1ccc(NC(=O)c2cc3nc(-c4ccccc4)cc(C)n3n2)cc1OC | 33.3% (active)
18 | O=C(Nc1nnc(-c2ccccc2)o1)c1cc(-c2cccs2)nc2ccccc12 | 13.9%
19 | Cc1ccc2nc(N(CCN(C)C)C(=O)C3=COCCO3)sc2c1 | 35.6% (active)
20 | CCc1ccc(-c2cc3c(=O)n(CC(=O)NCCCN4CCN(Cc5ccccc5)CC4)nc(C)n3n2)cc1 | -46.4%
21 | COc1ccccc1CNC(=O)c1ccc(SC)cc1OC | 20.9%

Row | Structure (SMILES) | inhibition
22 | Cc1cccc(CN2CCC(CNC(=O)Nc3ccc(F)c(Cl)c3)CC2)c1 | 14.9%
23 | COc1cccc(-c2cc3nc4c(c(N5CCC6(CC5)OCCO6)n3n2)CCCC4)c1 | -1.05%
24 | NC(=O)c1sc2nc3c(c(-c4ccccc4)c2c1N)CCC3 | 19.1%
25 | COc1ccc(C(=O)NC(=S)NNC(=O)c2c(-c3ccccc3)noc2C)cc1 | 18.1%
26 | CCn1c(/C=C/c2ccc([N+](=O)[O-])o2)nc2ccccc2c1=O | 45.9% (active)
27 | Cc1nc(-c2ccccc2)cn2c1nc1ccccc12 | 36% (active)
28 | Cc1ccc(C(=O)NC(=S)Nc2ccccc2C)cc1 | 29.8% (active)
29 | Clc1ccccc1CSc1nnc(-c2ccco2)c(-c2ccco2)n1 | 27.3%
30 | O=C(CSC(=S)N1CCOCC1)c1cc(Br)cc(Br)c1O | 46% (active)
31 | COc1ccc(OC)c(-c2c(=O)n(OCc3ccccc3Br)c3ccccc3[n+]2[O-])c1 | 24.3%
32 | O=C(NC(Nc1nc2ccc([N+](=O)[O-])cc2s1)(C(F)(F)F)C(F)(F)F)c1ccccc1 | 86.6% (active)
33 | O=S(=O)(Nc1cccc(Oc2ccc(Cl)cc2)n1)c1ccc(F)cc1 | 45% (active)
34 | COc1ccc(/C(N)=N/OC(=O)Cc2ccccc2)cc1 | 15.5%
35 | COC(=O)c1cc(S(=O)(=O)N2CCN(c3cc(C)ccc3C)CC2)c[nH]1 | 17.7%
36 | Cc1ccoc1C(=O)Nc1cccc(Oc2ccccc2)c1 | 43.2% (active)
37 | CCCCNC(=S)N/N=C1\CCCCc2ccccc21 | 22.1%
38 | CCOC(=O)c1c(-c2ccccc2)oc2ccc(OCC(=O)NN)cc12 | 15.6%
39 | O=C(Nc1nc(-c2ccco2)c(-c2ccco2)s1)c1ccco1 | 65.9% (active)
40 | C/C(=N/NC(=O)c1cc(Cl)ccc1O)C12CC3CC(CC(C3)C1)C2 | 34.1% (active)
41 | COc1ccc(/C(C)=N/NC(=O)c2ccc3nc[nH]c3c2)cc1 | -11.2%
42 | Nc1cc(OC(=O)c2ccccc2Br)nn1S(=O)(=O)c1ccccc1 | 33.8% (active)

Row | Structure (SMILES) | inhibition
43 | N/C(=N\OC(=O)CCc1ccccc1)c1ccc(Cl)cc1 | 57.7% (active)
44 | CC(c1ccco1)N(C(=O)Nc1ccccc1)C1CCCCC1 (configuration not stated) | 19.4%
45 | CCOC(=O)CSc1nc2c(c(=O)n(Cc3ccccc3Cl)c(=O)n2C)n1C | 31.1%
46 | OC(CNCC1CCCO1)Cn1c2ccc(Br)cc2c2cc(Br)ccc21 (configuration not stated) | 3.65%
47 | O=C(c1ccc2nc(N3CCOCC3)sc2c1)N1CCN(c2ccc(Cl)cc2)CC1 | 41.5% (active)
48 | CCCCCCCCn1c2c(c(=N)c3c1CCC3)CCCC2 | 30.4% (active)
49 | Cc1sc2ncnc(SCC(=O)Nc3ccc(CN4CCCC4)cc3)c2c1C | 23.3%
50 | COc1ccc(/C=N/Nc2ncnc3sc4c(c23)CCCC4)cc1O | 17.2%
51 | O=C1CC(c2ccccc2)=NN1c1ccc([N+](=O)[O-])cc1 | 23.8%
52 | Cc1ccc2c(N)c(C(=O)c3ccccc3)sc2n1 | 29.6%
53 | O=[N+]([O-])c1ccc(C=Nc2ccc(Cl)cc2Cl)s1 | 69.8% (active)
54 | CS(=O)(=O)c1sc2nc(-c3ccccc3)cc(-c3ccccc3)c2c1N | 33.8% (active)
55 | CC(C)NC(=O)/C(C#N)=C\c1ccc(N(C)C)c(Br)c1 | 46.5% (active)
56 | COc1ccccc1-n1ccnc(SCC(=O)NC2CCCCC2)c1=O | 11.8%
57 | Cn1c(C(=O)OC(C(=O)NC2CCCCC2)c2ccccn2)cc2sccc21 (configuration not stated) | 17.9%
58 | Cc1[nH]c2ccccc2c1C(=O)COC(=O)c1c(-c2ccccc2)noc1C | 45.4% (active)
59 | N/C(=N\OC(=O)CCC1CCCCC1)c1ccccn1 | 45.5% (active)
60 | N#C/C(=C\c1cccnc1)C(=O)Nc1ccc(SC(F)F)cc1 | 17.2%
61 | Cc1oc2c(c1C(=O)N1CCOCC1)C(=O)c1ccccc1C2=O | 27.7% (active)
62 | O=C1C=CC(=O)N1c1ccc(N2CCCCC2)cc1 | 92.6% (active)

— PubChem BioAssay AID463213 (Sanford-Burnham Center for Chemical Genomics, 2010)
